Screens from PubChem BioAssay.
KinaseGlo FLuc = Counterscreen for Luciferase (Kinase-Glo TM) Inhibition; 200,000 tested, 0.28% active; AID 1379, 2008; Potency, µM (highest dose often 38.3 µM), hits mostly inhibitors; Kinase-Glo luciferase, ATP luminescence, 8 min; note: nearly all actives have a fitted effect of over 60% in size
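Substrate mix (final 50 mM imidazole pH 7.2, 50 mM KCl, 7 mM MgCl2, 10 uM ATP, 0.01% Tween 20, 0.05% BSA) plus pin-tool compound, then Kinase-Glo detection mix; 8 min ambient, luminescence read.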
VP16 counter = VP16 counterscreen qHTS for inhibitors of ROR gamma transcriptional activity | Drosophila S2 Gal4-VP16 UAS-luciferase, luminescence, 20 h | Potency, µM (titrated, usually from 53.6 µM), usual class: inhibitors | 310,000 tested, 3.5% active | AID 2546, 2010;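 note: Gal4-VP16 expression switched on by copper sulfate through the metallothionein promoter; nearly all actives have a fitted effect of over 50% in size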
RORg inh = qHTS for inhibitors of ROR gamma transcriptional activity; Drosophila S2 Gal4-RORgamma UAS-luciferase reporter, 20 h; Potency, µM (top dose mostly 53.6 µM), actives largely listed as inhibitors; 310,000 tested, 5.4% active; AID 2551, 2010; note: nearly all actives have a fitted effect of over 60% in size
Target sequence (P51450 whole entry, looked up, the tested form may be a part): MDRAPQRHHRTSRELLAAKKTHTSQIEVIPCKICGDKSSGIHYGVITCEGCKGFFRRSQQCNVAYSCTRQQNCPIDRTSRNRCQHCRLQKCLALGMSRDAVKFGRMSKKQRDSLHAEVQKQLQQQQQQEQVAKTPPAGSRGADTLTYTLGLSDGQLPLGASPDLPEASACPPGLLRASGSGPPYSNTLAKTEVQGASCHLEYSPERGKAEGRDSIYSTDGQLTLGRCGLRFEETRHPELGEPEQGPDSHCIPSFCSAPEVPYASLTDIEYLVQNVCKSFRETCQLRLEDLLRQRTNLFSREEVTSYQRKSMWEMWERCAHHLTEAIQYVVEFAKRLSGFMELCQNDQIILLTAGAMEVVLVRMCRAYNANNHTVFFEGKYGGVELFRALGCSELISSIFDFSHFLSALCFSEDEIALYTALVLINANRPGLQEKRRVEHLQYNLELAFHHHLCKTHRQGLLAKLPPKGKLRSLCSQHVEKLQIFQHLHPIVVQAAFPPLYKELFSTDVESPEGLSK
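Schneider cells (Drosophila), stable Gal4 DBD–ROR gamma + UAS-luc; 1 hr cmpd preincubation; Cu2+ induction 700 uM final; 20 hr ambient; luminescence.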
Of the large screens only hits and unclear results are named; the others gave an inactive call. Only some compounds are listed: those with a hit (about 6.2% of all), similar ones and a draw of the others. Calls come from the whole dose curve; as a rule, active = well fitted curve in the direction sought with a large enough effect; inconclusive = small, poorly fitted or top-dose-only effect, or another doubt; inactive = no such curve, though single readings can be large; an effect the other way counts as inactive or inconclusive.

CCC(=O)NC(=S)Nc1cccc(C(C)=O)c1	RORg inh 11.2µM
CCc1nnc(NC(=O)CSc2nnc(-c3ccccc3O)o2)s1	VP16 counter 1.12µM, RORg inh 0.112µM
CO[C@@H]1/C=C\O[C@]2(C)Oc3c(C)c(O)c4c(O)c(cc(O)c4c3C2=O)NC(=O)/C(C)=C\C=C/[C@H](C)[C@@H](O)[C@H](C)[C@H](O)C(C)[C@H](OC(C)=O)[C@@H]1C (stereo partly specified)	none (no result: VP16 counter, RORg inh)
CC(c1ccon1)N(C)Cc1cn(Cc2ccccc2)nc1-c1ccc2c(c1)OCO2 (stereo unspecified)	none (no result: KinaseGlo FLuc)
Cc1cc(/C=N/NC(N)=S)c(O)c(/C=N/NC(N)=S)c1	VP16 counter 0.45µM, RORg inh 0.2µM (no result: KinaseGlo FLuc)
CN(Cc1cc(Br)cc(Br)c1N)C1CCCCC1	RORg inh inconclusive
Cc1ccc2nc(-c3ccc(NC(=O)COC(=O)c4ccc(=O)[nH]c4)cc3)sc2c1	VP16 counter 5.01µM, RORg inh 0.282µM
O=C(Nc1nc(-c2ccccn2)cs1)C1COc2ccccc2O1 (stereo unspecified)	VP16 counter 0.2µM, RORg inh 0.89µM
Cc1sc2ncnc(Sc3ccccc3C(=O)Nc3ccc(C#N)cc3)c2c1C	none
Cc1ccc(-c2csc3ncnc(SCC(N)=O)c23)cc1	RORg inh 1.6µM
COc1ccc(-c2cn3c(C)c(C(=O)Nc4cccc(C)n4)sc3n2)cc1	VP16 counter 11.2µM, RORg inh 7.08µM
COc1ccc(C(=O)NC(=S)Nc2ccc3c4c(cccc24)CC3)cc1OC	VP16 counter inconclusive, RORg inh 7.9µM
Cc1c(OCC(=O)NCC(O)c2ccccc2)ccc2c(-c3ccccc3)cc(=O)oc12 (stereo unspecified)	RORg inh inconclusive (no result: KinaseGlo FLuc)
O=C1C[C@@H](O)[C@@H](O)[C@H]2[C@@H]3C(=O)N(C4CCCCC4)C(=O)[C@@H]3CC[C@H]12	none (no result: KinaseGlo FLuc)
Cc1nn(C2CCS(=O)(=O)C2)c(Cl)c1/C=C/C(=O)OCC(N)=O (stereo unspecified)	none (no result: KinaseGlo FLuc)
COc1ccc([N+](=O)[O-])cc1N(CC(=O)N1CCCC1)S(C)(=O)=O	none
CCOC(=O)CN1C(=O)CCSc2ccc(Cl)cc21	none
Cc1cc(C)cc(N2Cc3ccccc3C2)c1	none
Cn1c(=O)n(C)c2cc(S(=O)(=O)N3CCOCC3)ccc21	none
FC(F)(F)c1nnc(-c2ccccc2)nc1N1CCCC1	none
Cc1[nH]ccc(=O)c1Oc1ncc(C(F)(F)F)cc1Cl	none
Nc1c(-c2cccs2)cnc2c(-c3ccc(F)cc3)cnn12	RORg inh inconclusive (no result: KinaseGlo FLuc)
CCCn1c(C)cc(C(=O)COC(=O)c2nccnc2N)c1C	VP16 counter inconclusive, RORg inh inconclusive
Cn1ncc(Br)c1C(=O)N/N=C/c1cccc(OC2CSC2)c1	none
COc1ccc(NCc2ccc([N+](=O)[O-])s2)c(OC)c1	VP16 counter 11µM
COc1cc(NC(=O)/C=C/c2ccccc2)c(C(=O)O)cc1OC	none (no result: KinaseGlo FLuc)
CC(=O)NCC(=O)OCN1C(=O)c2ccccc2C1=O	none
Cc1ccc2occ(/C=N/NC(N)=S)c(=O)c2c1	none
COc1ccc(C/C(C)=N/NC(=S)Nc2ccccc2F)cc1	none
COC(=O)C1=C(N)c2ccccc2C1(C#N)c1ccccc1 (stereo unspecified)	VP16 counter 16µM
COC(=O)c1ccc2c(=O)[nH]c(CN3c4ccccc4CC3C)nc2c1 (stereo unspecified)	none
Fc1ccc(NC(=S)Nc2ccc(Br)cc2)cc1	VP16 counter inconclusive, RORg inh inconclusive
O=C(NCCc1ccccc1)Nc1ccc(Cl)cc1	none
Cc1ccc(/C=N/NC(=O)c2ccoc2C)o1	KinaseGlo FLuc inconclusive
Cc1ccc([N+](=O)[O-])cc1NC(=O)C(C)Sc1nnc(C)n1CC1CCCO1 (stereo unspecified)	none (no result: KinaseGlo FLuc)
COc1ccc(C2CC(c3cccs3)=NN2C(=O)c2ccccc2)cc1OC (stereo unspecified)	none (no result: KinaseGlo FLuc)
Cc1c(C(=O)Nc2nc3ccccc3[nH]2)oc2ccccc12	VP16 counter 5.01µM, RORg inh 0.891µM
NC(=S)N/N=C/c1cccc(O)c1O	VP16 counter inconclusive, RORg inh 7.1µM
Cc1cccc(-c2cc3nc(C)cc(NCCCN(C)C)n3n2)c1	none (no result: VP16 counter)
Cc1cc(C)nc(-n2nc(C)c3c(C)c(C)c(C)nc32)n1	RORg inh 10µM
CC(C)CN1C(=O)c2ccc(C(=O)Nc3nccs3)cc2C1=O	VP16 counter inconclusive, RORg inh 8.9µM
Cc1csc(C(C#N)C(=O)c2cc3ccccc3o2)n1 (stereo unspecified)	RORg inh 10µM
CC(C)(C)c1ccccc1OCC(=O)Nc1ncn[nH]1	VP16 counter inconclusive, RORg inh 11µM
CN(C)CC(O)CN1C(=O)NC(C)(C)C1=O (stereo unspecified)	none
CCN(CC)S(=O)(=O)c1cccc(C(=O)N/N=C(\C)c2cccs2)c1	VP16 counter inconclusive, RORg inh 3.5µM
COC(=O)/C(C#N)=C/c1c(-c2ccccc2)nc2n1CCS2	none (no result: KinaseGlo FLuc)
NC(=S)N/N=C/c1cccc(Br)c1	VP16 counter inconclusive, RORg inh 5.6µM
CNC(=S)N1N=C(c2ccc(Br)cc2)CC1c1ccc(N(C)C)cc1 (stereo unspecified)	RORg inh inconclusive
O=C(NCc1ccccn1)Nc1ccc(Cl)cc1Cl	none (no result: KinaseGlo FLuc)
CN1CCN(CC(=O)N2c3ccccc3Sc3cc4ccccc4cc32)CC1	none (no result: VP16 counter, RORg inh)
Cc1ccc(NC(=O)c2ccc3ncsc3c2)cc1S(=O)(=O)N(C)C	VP16 counter 7.1µM, RORg inh 7.9µM (no result: KinaseGlo FLuc)
CCc1nnc(NC(=O)c2ccc(S(=O)(=O)N(CC(C)C)CC(C)C)cc2)o1	VP16 counter 0.35µM, RORg inh 0.32µM
c1ccc(-c2nc(NCc3ccco3)c3ccccc3n2)nc1	VP16 counter 2.8µM, RORg inh 1.3µM
Cc1cc(C(=O)CSc2nnnn2-c2ccccc2)c(C)n1-c1ccc2c(c1)OCO2	VP16 counter 11.2µM
O=C(c1ccccc1)N1CCN(C2CCCCC2)CC1	none
CCCCNC(=O)C(=O)N/N=C/c1cccc(Br)c1	RORg inh inconclusive
Cc1cc(C)c(S(=O)(=O)Nn2cnnc2)c(C)c1	none
Cc1ccc(SCCNC(=S)Nc2cc(C)cc(C)c2)cc1	VP16 counter 7.9µM, RORg inh 5µM
O=C1CN(CC(=O)NC(=O)NCc2ccccc2)CCN1	none
CCOC(=O)N1C=CC(C)=C[C@@H]2[C@@H](N3C(=O)c4ccccc4C3=O)C(=O)N21	none
CCCCCCCC/C=C\CCCCCCCCN	none (no result: KinaseGlo FLuc)
COc1ccc(Nc2nc(NCc3ccco3)nc(N/N=C/c3ccccc3)n2)cc1	none
O=C(CCN1CCOCC1)NNC(=O)Nc1cccc([N+](=O)[O-])c1	none (no result: KinaseGlo FLuc)
CCOc1ccc(CSC(=N)N)cc1Cl	none (no result: KinaseGlo FLuc)
c1ccc(Cc2nnc3sc(-c4ccco4)nn23)cc1	none
CNc1cc(C)c(C#N)c2nc3ccccc3n12	none (no result: KinaseGlo FLuc)
COc1cc(OC)cc(C(=O)NC(=S)Nc2cc3oc4ccccc4c3cc2OC)c1	VP16 counter inconclusive, RORg inh 1.4µM
COc1ccc(C(=O)CN2C(=O)NC3(CCc4ccccc43)C2=O)cc1 (stereo unspecified)	none (no result: KinaseGlo FLuc)
Cc1ccc(-c2ccc(/C=N/NC(=O)Cc3nnc(N)s3)o2)cc1Cl	none (no result: KinaseGlo FLuc)
CCc1nc2nc(C)c(NS(=O)(=O)c3ccc(C4CCCCC4)cc3)c(=O)n2[nH]1	none (no result: KinaseGlo FLuc)
COc1ccc(C2NC(=O)NC3=C2CCc2ccccc23)cc1 (stereo unspecified)	none
